# Test results: PubChem BioAssay (EPA / NIEHS)
# Records with an inconclusive call do not appear. Calls of active or inactive are those of the source. Rule for the calls: active = hit-call score of the fitted dose curve at least 0.9, where 1 is the maximum; inconclusive = response in the unintended direction; inactive = score below 0.9.
# Test system: Sodium/Iodide Symporter (NIS), SLC5A5 (gene 6528)
# Test: CPHEA_Stoker_NIS_Inhibition_RAIU: CPHEA's Radioactive Iodide Uptake (RAIU) Assay for Sodium/Iodide Symporter (NIS) Inhibition, Stoker and Laws Labs (AID 2283841)
# Method: CPHEA_Stoker_NIS is a cell-based, single-readout assay that uses hNIS-HEK293T-EPA, a novel human kidney cell line expressing human NIS, with measurements taken at 2 hours after chemical dosing in a 96-well plate. This radioactive iodide uptake (RAIU) assay is used to identify inhibitors of NIS-mediated iodide uptake. A parallel cytoxicity assay (Cell Titer Glo, Promega) was also run in the same cell line.CPHEA_Stoker_NIS_Inhibition_RAIU is one of 2 assay components measured from the CPHEA_Stoker_NIS assay. It is designed to make measurements of radioactive substrate uptake to understand transporter function, as detected with 125-i signals by MicroBeta radioactivity plate reader technology.Data from the assay component CPHEA_Stoker_NIS_Inhibition_RAIU was analyzed at the endpoint, CPHEA_Stoker_NIS_Inhibition_RAIU, in the positive analysis fitting direction relative to DMSO as the negative control and baseline of activity. Measures of radioactive substrate uptake for loss-of-signal activity can be used to understand the effects on transporter function at the pathway level as they relate to the sodium-iodide symporter, gene SLC5A5. To generalize the intended target to other relatable targets, this assay endpoint is annotated to the transporter intended target family, where the subfamily is sodium-iodide symporter (NIS).
# hNIS-HEK293T-EPA cells were seeded with a MultiFlo FX dispenser (BioTek, Winooski, VT) into ScintiPlate-96 microplates (Perkin Elmer, Waltham, MA) at a density of 4.0x10^4 cells per well in 200uL growth media and incubated for 40 hours before experimentation. On day of the assay, carrier-free 125I (Perkin-Elmer, Waltham, MA; specific activity: 17.4Ci/mg) was diluted with Hanks' balanced salt solution (Sigma, St. Louis, MO) supplemented with 10mM HEPES (uptake buffer; pH 7.4) at 5uCi/mL (288pg 125I/mL uptake buffer; 2.30nM). The assay was initiated by washing cells twice with 200uL uptake buffer using a 96-well Tecan HydroSpeed plate washer (Tecan, Mannedorf, Switzerland). Uptake buffer (59.7uL) was then added back to each well. Chemical samples (350nL at 200X) were administered using the HDR tool as previously described to achieve a 1X chemical/0.5% final DMSO concentration with subsequent addition of 10uL of 125I dilution (final [125I]: 329pM; 2.88pg/well) for a final reaction volume of 70uL/well. Cells were incubated at room temperature for 2 hours and then washed twice with 200uL ice cold uptake buffer. All uptake buffer was aspirated from wells, plates were sealed, and read on a MicroBeta2 plate reader (Perkin Elmer, Waltham, MA) using a detection protocol to measure CPM corresponding to intracellular 125I concentration. Each chemical concentration (0.001, 0.01, 0.1, 1.0, 10, and 100uM) was assayed in triplicate with three independent biological replicate plates (3 sequential cell passages). Additionally, a concentration response of NaClO4 (0.001, 0.01, 0.1, 1.0, 10, and 100uM) served as a positive control inhibition curve on each RAIU assay plate. DMSO control wells were assayed on each plate as a measure of maximum iodide uptake for normalization and determination of intra- and inter-assay variation. (Toxicol In Vitro, 2017, 40:66-78).
Compound,outcome,AC50
CC(C)(OOC(C)(C)c1ccccc1)c1ccccc1,inactive,–
O=[N+]([O-])c1ccc(Oc2ccc(Cl)cc2Cl)cc1,inactive,–
ClC1=C(Cl)[C@]2(Cl)[C@H]3[C@H]([C@@H]4C=C[C@H]3C4)[C@@]1(Cl)C2(Cl)Cl,inactive,–
Clc1ccc(C(c2ccc(Cl)cc2)C(Cl)Cl)cc1,inactive,–
[Cl-].[Cl-].[Hg+2],–,7.02 µM (active)
Brc1ccc(Oc2ccccc2)cc1,inactive,–
CC(C)(O)c1cnn2c(-c3ccc(F)c(-c4c(F)cccc4C#N)c3)cnc2n1,inactive,–
Nc1ccc(Cl)cc1N,–,50 µM (active)
Oc1ccc2ccc3cccc4ccc1c2c34,inactive,–
CCC[CH2][Sn]([Cl])([CH2]CCC)[CH2]CCC,–,8.22 µM (active)
CCCCCCCCn1sccc1=O,inactive,–
CCCCOC(=O)c1ccccc1C(=O)OCc1ccccc1,inactive,–
CCNS(=O)(=O)C(F)(F)C(F)(F)C(F)(F)C(F)(F)C(F)(F)C(F)(F)C(F)(F)C(F)(F)F,inactive,–
Cc1cc(N=Nc2ccccc2C)ccc1N,inactive,–
CCC(C)c1ccc(O)cc1 (stereo not given),inactive,–
c1ccc2c(c1)oc1ccccc12,inactive,–
Cc1cccc(N)c1N,inactive,–
CCOC(=O)[C@]1(c2ccccc2)Oc2ccccc2[C@@H]1N,inactive,–
ClC1=C(Cl)C2(Cl)C3C(Cl)C=CC3C1(Cl)C2(Cl)Cl (stereo not given),inactive,–
CN(C)c1ccc(C(=O)c2ccc(N(C)C)cc2)cc1,inactive,–
